# According to the supplement of paper PMC10127200:
# Where a name gives a salt, the structure may show the parent alone.
# Tests used:
# Test in all cases: Euclidean distance of Cell Painting phenotypic profile (signed KS, 77 features) to DMSO centroid (dimensionless distance); 5 or 10 uM (library dependent); higher = stronger phenotypic change vs DMSO (phenoactivity)
# Details in all cases: 48 h
# 786-O = test system: 786-O
# Procedure, shortened: (§1)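 Stained cells were imaged confocally at 20X with 9 fields per well, after 48 h of exposure to library compounds at 10 or 5 uM (set by library; 0.1% DMSO final). The cells were five cancer lines and a healthy fibroblast line. From the images, Harmony extracted 77 features, each expressed as a signed Kolmogorov-Smirnov statistic relative to same-plate vehicle wells. Phenoactivity is measured as Euclidean distance to the median vehicle profile, using plate-position-corrected, correlation-weighted profiles averaged across replicates at the top dose.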
# A549 = test system: A549
# Procedure, shortened: as §1
# DU145 = test system: DU145
# Procedure, shortened: as §1
# FB = test system: FB
# Procedure, shortened: as §1
# HEPG2 = test system: HEPG2
# Procedure, shortened: as §1
# OVCAR4 = test system: OVCAR4
# Procedure, shortened: as §1
Structure (SMILES),Euclidean distance (786-O),Euclidean distance (A549),Euclidean distance (DU145),Euclidean distance (FB),Euclidean distance (HEPG2),Euclidean distance (OVCAR4)
NCC(=O)O [Glycine],1.61,0.971,0.929,1,0.776,1.93
OCc1cc(C(O)CNCCCCCCOCCCCc2ccccc2)ccc1O (configuration not stated) [Salmeterol Xinafoate],1.27,1.68,1.58,2.11,2.19,1.28
N=C(NCCCCCCNC(=N)NC(=N)Nc1ccc(Cl)cc1)NC(=N)Nc1ccc(Cl)cc1 [Chlorhexidine],2.05,3.54,1.97,2.12,2.92,3.25
C[C@H](NC(=O)CCC(F)(F)F)C(=O)N[C@@H]1C(=O)N(CCO)c2ncccc2-c2ccccc21,0.859,0.929,1.3,0.741,0.66,1.09
O=C(NCCN1CCOCC1)Nc1nc2ccc(Sc3nnc4ccc(-c5ccc(F)cc5)nn34)cc2s1,1.21,1.01,1.2,1.23,0.646,1.15
Cc1ccc2nc(NCCN)c3ncc(C)n3c2c1,0.585,1.64,1.21,1.55,2.99,1.57
NC1(c2ccc(-c3nc4ccn5c(=O)[nH]nc5c4cc3-c3ccccc3)cc2)CCC1,3.5,2.58,2.67,3.61,2.59,2.07
CCc1c(C)[nH]c2c1C(=O)C(CN1CCOCC1)CC2 (configuration not stated) [Molindone hydrochloride],1.11,0.479,0.934,0.703,0.317,0.874
COc1cc(C(=O)OCCCCNC(=N)N)cc(OC)c1O [Leonurine],1.19,0.869,0.698,1.29,0.641,0.953
O=C(/C=C/C#Cc1cccc(NS(=O)(=O)c2ccccc2)c1)NO [Oxamflatin],3.39,3.01,2.81,4.53,2.79,3.64
CCCCCc1ccc(C)cc1O [Amylmetacresol],0.732,0.727,0.517,0.859,0.412,0.661
CC[C@@H]([C@H](C)O)n1ncn(-c2ccc(N3CCN(c4ccc(OC[C@@H]5CO[C@@](Cn6cncn6)(c6ccc(F)cc6F)C5)cc4)CC3)cc2)c1=O [Posaconazole],3.81,2.06,2.09,2.3,1.43,1.21
O=C(O)C1CSCN1 (configuration not stated) [Timonacic],1.39,0.753,0.835,0.853,0.578,1.18
COC1=C(OC)C(=O)C(CCCCCCCCCCO)=C(C)C1=O [Idebenone],1.45,0.641,0.677,1.22,1.05,0.744
CCN1C(=O)NC(c2ccccc2)C1=O (configuration not stated) [Ethotoin],0.868,0.725,0.615,0.863,0.528,1.28
Nc1ccc(S(=O)(=O)c2ccc(N)cc2)cc1 [Dapson],1.45,2.62,2.45,1.64,0.497,1.8
CCn1cc(C(=O)O)c(=O)c2cnc(N3CCCC3)nc21 [Piromidic Acid],1.37,0.767,0.647,0.879,0.512,1.02
CC(=O)O[C@]1(C(C)=O)CC[C@H]2[C@@H]3C=C(Cl)C4=CC(=O)CC[C@]4(C)[C@H]3CC[C@@]21C [Chlormadinone acetate],1.27,1.1,1.72,1.26,0.98,0.962
NCCS(=O)(=O)O [Taurine],1.5,0.858,1.34,0.921,0.768,1.35
C[C@H](Nc1ccc(C#N)n(C)c1=O)c1cc2cc(Cl)ccc2[nH]c1=O [Olutasidenib (FT-2102)],1.42,0.866,0.784,1.36,0.641,1.06
CCN1CCN(C(=O)N[C@@H](C(=O)N[C@@H]2C(=O)N3[C@@H]2SC(C)(C)[C@@H]3C(=O)O)c2ccccc2)C(=O)C1=O [Piperacillin Sodium],1.11,0.62,0.884,1.1,0.514,1.25
CN1CCN(c2nc(C3=C(c4c[nH]c5ccccc45)C(=O)NC3=O)c3ccccc3n2)CC1 [Sotrastaurin],2.18,1.58,1.36,2.47,1.37,1.2
CC(C)(Sc1ccncc1-c1ccc(C#N)c2ccccc12)C(=O)O [Verinurad (RDEA3170)],0.821,0.673,0.864,1.25,0.457,1.2
NC(=O)N/N=C/c1ccc([N+](=O)[O-])o1 [Nitrofural],1.31,0.907,1.62,1,0.466,1.22

Structure (SMILES),Euclidean distance (786-O),Euclidean distance (A549),Euclidean distance (DU145),Euclidean distance (FB),Euclidean distance (HEPG2),Euclidean distance (OVCAR4)
CCN(CC)CCNC(=O)c1ccc(N)cc1 [Procainamide HCl],0.693,1.02,0.74,0.787,0.326,1.07
C[C@@H]1C[C@H]2[C@@H]3C[C@H](F)C4=CC(=O)C=C[C@]4(C)[C@@]3(F)[C@@H](O)C[C@]2(C)[C@@]1(OC(=O)c1ccco1)C(=O)SCF [fluticasone furoate],2.17,2.7,2.56,2.29,1.53,1.72
CC(C)OC(=O)CCC/C=C\C[C@@H]1[C@@H](/C=C/C(F)(F)COc2ccccc2)[C@H](O)C[C@@H]1O [Tafluprost],1.72,1.49,0.876,1.25,0.711,0.833
N=C(N)NC(=O)Cc1c(Cl)cccc1Cl [Guanfacine Hydrochloride],1.58,0.941,1.05,1.09,0.41,0.929
C[C@@H](C(=O)Nc1ccc(Cl)cc1)C1CCC(c2ccnc3ccc(F)cc23)CC1 (some centres not stated),1.84,2.05,1.38,1.29,1.93,1.69
COc1ccc2cc(CCC(C)=O)ccc2c1 [Nabumetone],0.791,1.11,0.872,0.947,0.532,1.55
COc1ccc2cc([C@H](C)C(=O)O)ccc2c1 [Naproxen],0.797,0.78,1.05,0.816,1.13,1.28
Cn1c(Nc2ccc(C(F)(F)F)cc2)nc2cc(Oc3ccnc(-c4ncc(C(F)(F)F)[nH]4)c3)ccc21,1.98,1.97,1.46,3.86,1.24,1.5
CCCCOc1ccc(OCCCN2CCOCC2)cc1 [Pramoxine HCl],1.3,0.99,1.08,0.528,0.51,1.2
Cc1ccc(-n2sc(=O)n(Cc3ccc(F)cc3)c2=O)cc1,1.53,0.968,0.775,1.84,0.924,1.14
COC(=O)C1=C(C)NC(C)=C(C(=O)OC(C)C)C1c1cccc2nonc12 (configuration not stated) [Isradipine],1.36,1.33,1.21,1.42,1.56,1.1
COC(=O)Nc1nc2cc(Sc3ccccc3)ccc2[nH]1 [Fenbendazole],2.61,2.78,3.05,2.21,2.12,2.83
COc1ccc(C(Cl)=C(c2ccc(OC)cc2)c2ccc(OC)cc2)cc1 [Chlorotrianisene],1.13,1.23,0.763,1.08,1.11,1.04
CCOc1nc2cccc(C(=O)O)c2n1Cc1ccc(-c2ccccc2-c2noc(=O)[nH]2)cc1 [Azilsartan],0.834,0.784,0.835,0.563,0.88,0.784
c1ccc(CC2=NCCN2)cc1 [Tolazoline HCl],0.97,1.05,0.877,0.718,0.734,1.42
COc1cc2c(N3CCN(C(=O)Nc4ccc(OC(C)C)cc4)CC3)ncnc2cc1OCCCN1CCCCC1 [Tandutinib (MLN518)],0.691,1.73,1.35,2.68,1.52,1.12
C[C@@H](NCCCc1cccc(C(F)(F)F)c1)c1cccc2ccccc12 [Cinacalcet HCl],1.32,1.57,1.89,1.06,1.85,1.42
CS(=O)(=O)n1cc2c(n1)CN([C@H]1CO[C@H](c3cc(F)ccc3F)[C@@H](N)C1)C2 [Omarigliptin (MK-3102)],1.02,2.02,1.89,1.7,2.25,2.16
N#Cc1cc(-c2n[nH]c(-c3ccncc3)n2)ccn1 [Topiroxostat],1.19,1.05,1.49,1.16,0.521,1.32
O=C(Nc1cccc(Cl)c1)Nc1ncc(CCNc2ncnc3ccsc23)s1 [SNS-314 Mesylate],1.07,1.84,0.974,1.73,0.589,1
CC1=NN(c2ccc(C)c(C)c2)C(=O)/C1=N\Nc1cccc(-c2cccc(C(=O)O)c2)c1O [Eltrombopag Olamine],1.58,1.04,1.13,2.4,1.69,1.49
CC(C)(Oc1ccc(Cl)cc1)C(=O)O [Clofibric Acid],0.903,0.74,0.644,0.793,0.498,0.547
Cc1ccc(/C(=C\CN2CCCC2)c2cccc(/C=C/C(=O)O)n2)cc1 [Acrivastine],1.08,0.966,1.03,0.976,0.729,1.02
